Bioassay records from PubChem BioAssay.
ELG1 repair inh: inhibitors of ELG1-dependent DNA repair in HEK293T cells | HEK293T ELG1-luciferase reporter, luminescence, 16 h; DNA damage induced by 5-fluorouridine | Potency, µM (top dose mostly 46.1 µM), inactives show at the top dose activity change, negative = inhibition, hits mostly inhibitors | 330,000 compounds, 2.3% hits; note: % is set by controls: 0 for no effect and ±100 for the full control effect; nearly all actives have a fitted effect of over 55% in size
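Quantitative HTS, concentration-response format. 2,000 cells/well co-treated with 5-fluorouridine and compound, 16 hr in 5% CO2 at 37 °C; ONE-Glo luminescence read after 30 min.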
ELG1 genotox: induces genotoxicity in HEK293T cells with luciferase-tagged ELG1 | HEK293T ELG1-luciferase reporter, luminescence, 16 h | Potency, µM (doses to about 46 µM), without a hit: top-dose activity change, positive = activation, most hits filed as activators | 330,000 compounds, 1.3% hits | AID 504466; note: % of control where 0% means no effect; nearly all actives have a fitted effect of over 60% in size
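Quantitative HTS format in 1536-well plates. HEK293T ELG1-luciferase reporter cells receive test compound and are incubated 16 hr at 37 °C, 5% CO2; ONE-Glo added, 30 min room temperature, then luminescence read.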
SMN2 splice enh: enhancers of SMN2 splice variant expression; AID 1458; 210,000 compounds, 2.8% hits; HEK293 SMN2-luciferase splicing reporter, luminescence, 30-36 h; Potency, µM (titrated, usually from 46.1 µM), for inactives: at the highest dose activity change, positive = activation, hits mostly activators; note: % of control where 0% means no effect; nearly all actives have a fitted effect of over 55% in size
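HEK293 cells carry an SMN2 minigene-luciferase reporter in which exon 7 inclusion puts luciferase in frame. Cells were seeded at 2000 cells/well, attached for 10-12 hours, then exposed to compounds for 30-36 hours at 37C before ONE-Glo luminescence.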
FLuc counter: counter-screen for miR-21 project: firefly luciferase inhibitors or activators. P08659. purified FLuc, Km substrates, luminescence inhibition. Potency, µM (doses to about 57.5 µM), without a hit: top-dose activity change, negative = inhibition, hits mostly inhibitors. 360,000 compounds, 6.9% hits. AID 588342;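 note: plate controls were vehicle for no effect and reference inhibitor for full effect; nearly all actives have a fitted effect of over 55% in size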
Target sequence (P08659 whole entry, looked up): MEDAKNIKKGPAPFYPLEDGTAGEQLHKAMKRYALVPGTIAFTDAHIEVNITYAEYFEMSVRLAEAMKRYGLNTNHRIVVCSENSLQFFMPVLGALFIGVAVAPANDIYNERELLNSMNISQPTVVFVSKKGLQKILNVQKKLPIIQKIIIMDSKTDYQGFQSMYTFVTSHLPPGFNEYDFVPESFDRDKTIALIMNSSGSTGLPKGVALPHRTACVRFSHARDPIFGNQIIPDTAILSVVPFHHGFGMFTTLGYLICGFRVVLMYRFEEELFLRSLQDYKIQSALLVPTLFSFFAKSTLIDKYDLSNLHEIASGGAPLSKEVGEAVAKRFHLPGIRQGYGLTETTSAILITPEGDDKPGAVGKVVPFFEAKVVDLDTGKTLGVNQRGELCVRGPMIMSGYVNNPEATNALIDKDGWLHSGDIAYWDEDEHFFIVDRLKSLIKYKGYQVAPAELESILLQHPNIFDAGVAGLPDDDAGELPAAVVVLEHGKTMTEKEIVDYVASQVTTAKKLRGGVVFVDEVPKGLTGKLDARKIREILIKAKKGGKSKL
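Purified P. pyralis luciferase (10nM final) with 10uM D-luciferin and 10uM ATP (Km levels) in 50mM Tris acetate pH 7.5, 10mM Mg acetate, 0.01% Tween-20, 0.05% BSA; qHTS 6-point titration, ~60 µM downward; luminescence read.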
Rab9 prom act: activators of Rab9 promoter; Huh7 Rab9 promoter-luciferase reporter, luminescence, 24 h; AID 485297; 320,000 compounds, 2.8% hits; Potency, µM (highest dose often 9.22 µM), inactives show at the top dose activation, negative = inhibition, hits mostly activators; note: % of control where 0% means no effect; nearly all actives have a fitted effect of over 60% in size
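Luminescence from Amplite-detected luciferase (10 minutes, ambient) reports Rab9 promoter activation. Before that, stable Rab9-luciferase Huh7 cells (1500/well, reduced-serum OP-MEM I plus 10% FBS) were exposed to compound for 24 hours at 37C.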
NPC1 prom act: activators of NPC1 promoter. Huh7 NPC1 promoter luciferase reporter, 24 h. Potency, µM (highest dose often 9.22 µM), for the others: at the top dose activation, actives largely listed as activators. 320,000 compounds, 2.4% hits; note: % of control where 0% means no effect; nearly all actives have a fitted effect of over 60% in size
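Huh7 cells stably carrying NPC1 promoter–luciferase, plated in Opti-MEM with 10% FBS for 2 h, were exposed to compound in DMSO for 24 h at 37 °C; luciferase reagent was added for 10 min and luminescence read.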
Starred values were filed as active, the others as inactive; ? = inconclusive; / = no result given. Sampled rows, rich in hits. Any-hit rate of the full collection: about 9.3%. Calls come from the whole dose curve; as a rule, active = well fitted curve in the direction sought with a large enough effect; inconclusive = small, poorly fitted or top-dose-only effect, or another doubt; inactive = no such curve, though single readings can be large; an effect the other way counts as inactive or inconclusive. Potency is the fitted concentration of half-maximal effect.

SMILES	ELG1 repair inh	ELG1 genotox	SMN2 splice enh	FLuc counter	Rab9 prom act	NPC1 prom act
O=C(O)c1ccc(-c2nc(-c3ccc(Cl)c(Cl)c3)cs2)cc1	?	-0.2%	128.6%	13.5µM*	?	3.16µM*
O=C(Nc1ccc(S(=O)(=O)N2CCCC2)cc1)c1cc(F)c(F)cc1Cl	14.6µM*	-6.1%	/	-5.0%	-2.2%	1.3%
COc1ccc(N/N=C(/C(N)=O)C2=NC(C)(C)Cc3ccccc32)cc1	23.1µM*	-10.5%	-24.6%	-0.9%	-10.8%	-6.6%
CCOc1ccc(S(=O)(=O)N2CCCCC2)cc1NC(=O)CSCc1c(C)noc1C	-22.3%	-1.5%	/	2.0%	0.5%	-0.6%
Cc1ccc(C(=O)c2c3ccc(C(F)(F)F)cc3nn2CCC(N)=O)cc1	?	3.8%	/	-13.7%	18.5%	19.6%
CCc1ccc(NC(=O)Nc2cccc(OC)c2)cc1	?	?	14.1µM*	2.69µM*	3.16µM*	2.82µM*
Cc1ccc(OCC(=O)Nc2nnc(C3CCCO3)s2)c(Br)c1 (stereo unspecified)	?	7.3%	4.2%	?	-3.4%	2.4%
COc1cccc(-c2cc(C(=O)Nc3cc(OC)c(OC)c(OC)c3)no2)c1	23.1µM*	-22.9%	8.8%	?	-7.0%	-17.1%
O=C(Nc1ccc(Cl)c(S(=O)(=O)N2CCOCC2)c1)c1ccc2c(c1)OCO2	6.51µM*	-12.4%	/	/	/	/
COc1ccc(OCCC(=O)Nc2nccs2)cc1	-1.0%	7.8%	9.6%	?	11.5%	0.6%
C/C(=N\NC(=O)COc1ccc(C(C)(C)C)cc1)c1cc2ccccc2o1	?	17.0%	17.8µM*	0.301µM*	3.55µM*	2.82µM*
C=CC[C@@H](Cc1ccc(F)cc1)C(=O)OC[C@@H]1CCCN1C(=O)[C@@H](CC=C)CC(=O)N[C@H](CO)Cc1ccccc1	20.6µM*	-9.2%	/	/	/	/
Cc1cc(S(=O)(=O)Nc2ccc(C(=O)NCCCN3CCCC3=O)cc2)ccc1F	9.8%	-1.0%	/	-0.4%	-7.0%	-3.0%
CCCCSCCCNC(=O)c1cn(C)c2ccc(S(=O)(=O)N3CCCCCC3)cc2c1=O	/	/	9.1%	-1.6%	/	/
COCCn1c(C)cc(O)c(C(c2ccccc2)N2CCN(c3ccccc3F)CC2)c1=O (stereo unspecified)	/	/	/	3.4%	/	/
COc1cc(NC(=O)c2ccc(Br)o2)c(C(=O)O)cc1OC	9.2%	2.1%	17.6%	21.3µM*	-1.3%	-0.9%
COc1ccc(NC(=O)CN2C(=O)CC(c3ccc(C)c(C)c3)=Nc3ccccc32)cc1OC	/	/	/	13.5µM*	/	/
COc1cc(/C=N/Nc2cccc3cccnc23)cc(OC)c1O	?	6.1%	?	2.69µM*	?	-2.0%
Cn1c2ccccc2c(=O)c2c(=O)n(Cc3ccco3)c(-c3ccc(Cl)cc3Cl)nc21	-27.1%	-9.5%	/	-3.8%	-0.5%	-3.4%
O=C(Nc1ncccc1O)c1ccc(OCC2CCCO2)cc1 (stereo unspecified)	?	1.16µM*	/	7.57µM*	0.794µM*	0.794µM*
Cc1ccc(NC(=O)CCNS(=O)(=O)c2cccs2)cc1F	2.0%	3.4%	7.2%	-18.0%	-3.5%	0.0%
O=C1CCCC/C1=N\Nc1ccc(C2CCCCC2)cc1	?	4.61µM*	/	1.69µM*	?	24.8%
COCCNc1ccnc(-c2ccccc2CN(C)C)n1	/	/	-4.9%	/	/	/
CC(C)c1ccc(-n2c(-c3ccccc3)c[n+]3c2CCc2ccccc2-3)cc1	2.31µM*	-10.7%	-76.2%	-0.4%	-45.1%	-46.0%
O=C(Cc1csc(NC(=O)Nc2ccc(Cl)cc2)n1)NCc1cccnc1	?	-0.3%	/	3.01µM*	23.8%	23.8%
COc1cccc(-c2cc(C(F)(F)F)nc(-n3cc(Cl)cn3)n2)c1	?	-13.7%	-42.0%	1.6%	-3.0%	-0.5%
COc1ccc(-n2nnnc2SCC(=O)Nc2c(C)n[nH]c2C)cc1	-13.1%	-1.4%	/	/	/	/
O=C(NCc1cccnc1)c1cc(-c2cccs2)on1	?	9.9%	-0.3%	?	?	?
CCOc1ccc(-n2c(N)c(C(=O)NCc3ccco3)sc2=S)cc1	0.7%	-0.3%	18.8%	1.9%	-0.6%	-7.3%
